Compounds with a hit are over-represented: about 14% of the library has one in this group of screens.
Pf growth 96h – Primary qHTS for delayed death inhibitors of the malarial parasite plastid, 96 hour incubation. 6.9% of 320,000 active. Potency, µM (series often up to 28.7 µM), inactives show at the highest dose activity change, negative = inhibition, hits mostly inhibitors. AID 504834, 2011. P. falciparum luciferase reporter growth, 96 h; further: potency means the concentration at half of the fitted maximal effect
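Parasite growth measured via integrated firefly luciferase reporter in P. falciparum. Infected erythrocytes at 2% hematocrit, 0.05% parasitemia final were treated 96 hours at 37 C under 5% CO2, and luminescence was read.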
HCMV inh – qHTS Assay for inhibitors of the human cytomegalovirus (HCMV); HFF cells, HCMV-luciferase reporter, 72 h; hits give low values; activity change, negative = inhibition, % at 57.5 µM; 4.5% of 410,000 active; in the data active means activity change below about -60%; inconclusive means no clear call, values can overlap the other calls; inactive means above about -39%
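Two-dose cell screen: HFF monolayers treated with compounds and infected with luciferase-expressing HCMV at 1 PFU/cell, 72 h at 37C, then lysed for luciferase measurement.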
HCV inhibitor – qHTS Assay for Inhibitors of Hepatitis C Virus (HCV); Huh7.5.1 HCVcc-Cre infection, luciferase reporter, 44 h; Potency, µM (titrated, usually from 41.8 µM), for the others: at the highest dose activity change, negative = inhibition, most hits filed as inhibitors; 3.4% of 340,000 active; AID 651820, 2012; further: potency means the concentration at half of the fitted maximal effect
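Whole-lifecycle infectious HCVcc-Cre system; cells 1,000/well, compound then virus (~0.5 moi) added 4 h after plating, 44 h culture. Luciferase read 15 sec following 15 min substrate incubation, room temp.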
Lassa entry inh – qHTS for Inhibitors of binding or entry into cells for Lassa Virus; 1.2% of 300,000 active; Potency, µM (top dose mostly 37.9 µM), for the others: at the top dose activity change, negative = inhibition, actives largely listed as inhibitors; Lassa virus pseudotype entry inhibition, cell reporter; AID 540256, 2011; calls by dose curve; tested in HEK293 cells; further: potency means the concentration at half of the fitted maximal effect; nearly all actives have a fitted effect of over 50% in size
MARV entry inh – qHTS for inhibitors of binding or entry into cells for Marburg Virus; Potency, µM (top dose mostly 37.8 µM), inactives show at the highest dose activity change, negative = inhibition, hits mostly inhibitors; AID 540276, 2011; Marburg virus pseudotyped entry inhibition, cell reporter; 1.8% of 300,000 active; calls by dose curve; tested in HEK293 cells; further: potency means the concentration at half of the fitted maximal effect
Pf growth 48h – Primary qHTS for delayed death inhibitors of the malarial parasite plastid, 48 hour incubation | 5.9% of 310,000 active | Potency, µM (doses to about 28.7 µM), without a hit: at the highest dose activity change, negative = inhibition, usual class: inhibitors | P. falciparum luciferase growth in erythrocytes, 48 h; further: potency means the concentration at half of the fitted maximal effect
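Read-out is firefly luciferase luminescence from an integrated reporter in P. falciparum, so falling signal marks reduced parasite growth. Infected erythrocytes were at 2% hematocrit and 0.1% parasitemia (final) in Albumax-supplemented RPMI 1640.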
* hit, by the source's call; i = inactive; ? = inconclusive; / = not tested or not shown; [ ] = dose if it differs, or a comment. Unless noted, the call rests on the fitted dose curve; in most records, active means well fitted inhibition curve with a large enough effect; inconclusive means small, poorly fitted or top-dose-only effect, or another doubt; inactive means no such curve, though single readings can be large or run the other way. On the % scale 0 is the no-effect control and ±100 the full control effect.

SMILES	Pf growth 96h	HCMV inh	HCV inhibitor	Lassa entry inh	MARV entry inh	Pf growth 48h
O=C(O)CCN1C(=O)/C(=C/c2cn(-c3ccccc3)nc2-c2cccs2)SC1=S	18%	-61*	3%	-4%[46.1 µM]	?	-14%
Cc1cccc(Nc2nc(N)nc(N)c2S(=O)(=O)c2ccccc2)c1	/	-103*	/	-22%[46.1 µM]	?	/
CCOC(=O)c1ccccc1NC(=O)Cc1c(C(=O)O)c(C)cn1C	/	-2	/	?	/	/
CCN(CC)c1ccc(-c2nc3cnccc3n2C)cc1	22%	11	11µM*	-25%	?	98%
CN1OC[C@@H]2CN(Cc3cc(Cl)cc(Cl)c3)[C@H](c3cccc(Br)c3)C[C@@H]21	/	-14	-28%	/	/	/
COc1ccc(NC(=O)c2cc3c(=O)n(C)c4cc(Cl)ccc4c3s2)cc1Cl	/	6	/	17%[46.1 µM]	/	/
O=C1N=C(N2CCN(c3ccccc3)CC2)S/C1=C\c1ccco1	0%	-12	-14%	/	/	-28%
CCOC(=O)CSC1=NC(=O)/C(=C/c2ccc(OC)cc2)S1	-2%	/	?	?	?	52%
Cc1ccc2cc3cc(C(=O)N4CCCCC4C)oc3nc2c1 (stereo not drawn)	45%	57	?	?	?	9.3µM*
Cc1ccc(Cl)c2c1NC(=O)C2(O)CC(=O)c1ccc(Br)cc1 (stereo not drawn)	-24%	110	16%	2%	30%	/
Cc1nc(N)sc1-c1csc(Nc2ncccn2)n1	34%	-77*	?	3%	?	100%
O=C1CCC(=O)N1c1ccccc1OS(=O)(=O)c1ccccc1	20%	-97*	31%	6%	?	20%
COc1ccc(CCNC(=O)CN(C)S(=O)(=O)c2ccc(Br)s2)cc1OC	1.9µM*	-17	-9%	1%	-7%	-5%
O=S(=O)(c1ccccc1)[C@@]1(c2ccccc2)C[C@@H]2ON=C(c3cccc(-c4ccccc4)c3)[C@@H]2C1	?	8	-28%	/	/	7.4µM*
CCCCNc1sc(S(=O)(=O)CCC)nc1S(=O)(=O)c1ccc(C)cc1	/	-10	/	-8%[46.1 µM]	?	/
COc1ccc(-c2ccc(C(C)=O)cc2)cc1[C@H]1[C@@H]2C=CCC[C@@]2(C)C(=O)N1Cc1ccccc1	?	26	-4%	/	/	?
CCn1c(CNC(=O)C23CC4CC(CC(C4)C2)C3)nnc1SCC(=O)Nc1nnc(C)s1	7.4µM*	23	12%	/	/	/
Cc1nnsc1C(=O)Nc1ccccc1	10µM*	10	25%	27%	-4%	-5%
Cc1cccc(OCC(=O)NCc2cc(C)nc3ccccc23)c1	9.3µM*	?	?	9%[46.1 µM]	6%[46.1 µM]	-13%
CCOC(=O)c1c(N/C=C(\C#N)c2nc(-c3ccc(OC(C)=O)cc3)cs2)sc2c1CCC2	/	-25	14%	/	1%	/
CN(C[C@H](Cc1ccccc1)N(C[C@H](c1ccccc1)N(CCc1ccccc1)N=O)N=O)N=O	13µM*	4	-4%	/	/	?
Cc1ccc2c(=O)c(C(=O)c3cccc(Cl)c3)cn(CC(=O)Nc3ccccc3C(F)(F)F)c2n1	/	12	/	6%[46.1 µM]	/	/
CCOc1ccc(NC(=O)CSc2nc(=O)[nH]c3c2CCC3)cc1	/	-27	/	?	/	/
COc1cc(/C=C2\SC(=S)NC2=O)ccc1OS(=O)(=O)c1ccccc1	211%	/	7%	-1%	-19%	-29%
CC(C)(C)c1cc2nc(NCCOc3ccccc3)ccn2n1	/	25	/	/	/	/
SMILES	Pf growth 96h	HCMV inh	HCV inhibitor	Lassa entry inh	MARV entry inh	Pf growth 48h
N=c1c(C(=O)NCCN2CCOCC2)cc2c(=O)n3ccccc3nc2n1CCc1ccccc1	3.3µM*	-37	?	-10%	?	3.3µM*
CC(=O)c1ccc2noc(-c3cccc(F)c3)c2c1	13%	?	2.2µM*	-20%	-30%	0%
C=CC[N+]1(CC#CCOC(c2ccccc2)c2ccccc2)CCOCC1	2.6µM*	-16	-6%	-14%	14%	?
Cc1cccc(-n2ncc3c(N4CCCC(C)C4)ncnc32)c1 (stereo not drawn)	/	-35	/	-22%[46.1 µM]	/	/
Cc1ccc2sc(N(CCCN(C)C)C(=O)c3ccc(S(=O)(=O)N4CCCCCC4)cc3)nc2c1C	?	-25	14µM*	-13%	?	?
O=C(c1ccc(F)cc1F)N1CCN(S(=O)(=O)c2ccc3c(c2)OCCO3)CC1	9.3µM*	?	?	-3%	-10%	?
Cc1nc(NCc2ccco2)c2c(C)c(C)sc2n1	/	-105*	10µM*	8%	?	-8%
Cc1c(NS(=O)(=O)c2ccccc2)cc(Cl)c(O)c1C	/	-8	?	11%	5%	-6%
Cc1cnccc1CN(C)Cc1cn(C)nc1-c1cccc(Cl)c1	20%	0	-12%	?	?	?
CC[C@H](CO)Nc1nc(Nc2cccc(Cl)c2)c2ncn(C(C)C)c2n1	5.2µM*	-65*	?	/	/	12µM*
COc1ccc(CC(=O)Nc2c(C(N)=O)oc3ccccc23)cc1OC	-1%	-1	4%	-19%[46.1 µM]	-1%[46.1 µM]	-8%
CCCNC(=O)CCn1nc(-c2ccc(Cl)cc2)c2ccccc2c1=O	-28%	-24	-12%	4%	?	?
Cc1ccc(COC(=O)c2cc(S(=O)(=O)N3CCCCC3)ccc2N2CCOCC2)cc1	?	-27	?	7.1µM*	?	9.3µM*
Cc1cccc2[nH]c3c(N4CCC5(CC4)OCCO5)ncnc3c12	?	-16	8.9µM*	-23%	?	?
CCOC(=O)c1ccc(NC(=O)C2C3C=CC(C3)C2C(=O)O)cc1 (stereo not drawn)	?	35	3%	18%	?	56%
CCCC[C@]12Cc3cc(OC)c(OC)cc3[C@H](O1)c1c(cc(-c3ccccc3)oc1=O)O2	/	/	/	/	-25%[14.2 µM]	/
COc1ccc(C(C)(O)c2nc(-c3ccoc3)cs2)cc1 (stereo not drawn)	/	60	/	/	/	/
CCOc1ccc(NC(=O)N2CCC(N3CCCCC3)CC2)cc1	/	-11	/	20%[46.1 µM]	?	/
CC1(C)N=C(SCc2ccc(F)cc2)c2ccccc2N1	/	6	/	2%[46.1 µM]	/	/
Cc1cc(C)c2[nH]c(=O)c(CN(CC3CCCO3)C(=S)NCc3ccco3)cc2c1 (stereo not drawn)	-1%	-8	?	?	-3%	-5%
CC(=O)O[C@@H](C[C@@H](C)C1=C2C[C@H](O)C3[C@@]4(C)CCC(=O)C(C)(C)C4CC[C@]3(C)[C@@]2(C)CC1)[C@H]1OC1(C)C (stereo partly drawn)	/	-31	?	/	/	/
COc1cc(OC)c2c(-c3ccccc3)cc(=O)oc2c1C(CC(=O)N1CCOCC1)c1ccc2c(c1)OCO2 (stereo not drawn)	?	-94*	?	/	/	?
CC(=O)N1CCCc2cc(S(=O)(=O)N3CCCC(C(=O)NC(C)C)C3)ccc21 (stereo not drawn)	/	-6	/	8%[46.1 µM]	/	/
Cc1ccc(Cn2ncc3c(NN)ncnc32)cc1	?	-86*	?	?	-5%	?

High-throughput results from PubChem.
